# The supplement of paper PMC11634586
# Tested on: NCI-H1688
# Test: inhibition of cell viability relative to untreated control (fraction); higher = stronger growth inhibition, active = 0.5 or more
# Details: 30 µM; 24 h
# Method in brief: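 After seeding at 3 × 10^3 cells/well in 96-well plates and a 24 h wait, NCI-H1688 small cell lung cancer cells received a natural compound library (TargetMol) at 30 µM for 24 h, kept at 37°C with 5% CO2. Triplicate readings of Cell Counting Kit-8 absorbance at 450 nm measured viability. Each value is the inhibition of cell viability as a fraction, derived from viability normalised to untreated cells.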
row,SMILES,inhibition of cell viability
1,OC[C@H]1O[C@@](CO)(O[C@H]2O[C@H](CO)[C@@H](O)[C@H](O)[C@H]2O)[C@@H](O[C@H]2O[C@H](CO)[C@@H](O)[C@H](O)[C@H]2O)[C@@H]1O [Melezitose],-0.0856 (inactive)
2,c1coc(CNc2ncnc3[nH]cnc23)c1 [Kinetin],0.00365 (inactive)
3,Cc1cc(O)c2c(c1)C(=O)c1cccc(O)c1C2=O [Chrysophanic Acid],-0.28 (inactive)
4,CC(C)c1cc(C(C)C)c(CC(=O)NS(=O)(=O)Oc2c(C(C)C)cccc2C(C)C)c(C(C)C)c1 [Avasimibe],0.757 (active)
5,Nc1nc(=O)c2c([nH]1)NCC(CNc1ccc(C(=O)N[C@@H](CCC(=O)O)C(=O)O)cc1)N2C=O (stereo not given in full) [Calcium folinate],0.028 (inactive)
6,O=c1c(-c2ccc(O)cc2)coc2cc(O[C@@H]3O[C@H](CO)[C@@H](O)[C@H](O)[C@H]3O)ccc12 [Daidzin],-0.0211 (inactive)
7,COc1cc2ccc(=O)oc2cc1O [Scopoletin],-0.00563 (inactive)
8,OC[C@H]1O[C@H](OCC2O[C@@H](O)[C@H](O)[C@@H](O)[C@@H]2O)[C@H](O)[C@@H](O)[C@H]1O (stereo not given in full) [Melibiose],-0.13 (inactive)
9,C[C@H](CCC(=O)O)[C@H]1CC[C@H]2[C@@H]3[C@H](O)C[C@@H]4C[C@H](O)CC[C@]4(C)[C@H]3CC[C@]12C [Chenodeoxycholic acid],0.152 (inactive)
10,C[C@]12CCC(=O)C=C1CC[C@@H]1[C@@H]2C(=O)C[C@@]2(C)[C@H]1CC[C@]2(O)C(=O)CO [Cortisone],-0.215 (inactive)
